Assay results reported in PubChem BioAssay AID1259421 (Broad Institute, 2018).
Values joined by “and” are separate entries in the source; they are usually repeats but may differ in a detail not shown here. Equal values may be shown once. Screen size: about 6,400 compounds; about 610 (9.5%) were called active. Rule as the data show it: active = activity change below about -70%; inconclusive = no clear call, values can overlap the other calls; inactive = above that. This excerpt belongs to a sample that is enriched for actives.

Assay: Toxoplasma gondii ME49Luc growth in HeLa cells, luciferase, no IFN-y, primary screen (AID 1259421)
Details: T. gondii ME49Luc in HeLa, 72 h, stronger effect = lower value, concentration not given here

Structure (SMILES)	activity change, negative = inhibition
COc1ccc(/C=C/C(=O)CC(=O)/C=C/c2ccc(OC)c(OC)c2)cc1OC	2.29% (inactive)
C[C@]1(O)CC[C@H]2[C@@H]3CCC4=CC(=O)CC[C@]4(C)[C@@]3(F)[C@@H](O)C[C@@]21C	2.26% (inactive)
CN[C@@H](C)[C@H](O)c1ccccc1	-0.966% (inactive)
O=c1ccc2cc(O[C@@H]3O[C@H](CO)[C@@H](O)[C@H](O)[C@@H]3O)c(O)cc2o1	-0.686% (inactive)
Cc1nnc2n1-c1sc(CCC(=O)N3CCOCC3)cc1C(c1ccccc1Cl)=NC2	10% (inactive) and 7.36% (inactive)
CCNC(=O)[C@H]1O[C@@H](n2cnc3c(N)ncnc32)[C@H](O)[C@@H]1O	-4.22% (inactive)
c1cc(Cc2cnc[nH]2)ccn1	4.56% (inactive)
C[C@]12C=CC(=O)C=C1CCC1C2CC[C@]2(C)C(=O)CCC12 (some centres undefined)	3.57% (inactive)
C=CCN1CCC23c4c5ccc(O)c4OC2/C(=N\NC(=O)c2ccccc2)CCC3(O)C1C5 (centres undefined)	25.6% (inactive)
Oc1ccc2c3c1OC1[C@@H](O)CC[C@@]4(O)[C@@H](C2)N(CC2CCC2)CC[C@]314 (some centres undefined)	3.08% (inactive)
c1cc2c(c(N3CCNCC3)c1)OCCO2	-0.0388% (inactive)
COc1cc([C@@H]2c3cc4c(c(O)c3C[C@H]3COC(=O)[C@@H]32)OCO4)cc(OC)c1OC	-71.9% (active)
CN1C(=O)C(O)N=C(c2ccccc2)c2cc(Cl)ccc21 (centres undefined)	18.5% (inactive)
N#CC(O[C@@H]1O[C@H](CO[C@@H]2O[C@H](CO)[C@@H](O)[C@H](O)[C@H]2O)[C@@H](O)[C@H](O)[C@H]1O)c1ccccc1 (some centres undefined)	19% (inactive)
CCCCOC(=O)c1ccccc1C(=O)OCCCC	3.08% (inactive) and -9.32% (inactive)
CS(=O)(=O)Nc1ccc(Cc2noc(-c3ccc4[nH]cc(CCN)c4c3)n2)cc1	0.294% (inactive)
CN1CC[C@@H]2CN3CCc4cccc(c43)[C@@H]2C1	3.72% (inactive)

Structure (SMILES)	activity change, negative = inhibition
CN(C(=O)Cc1ccccc1)C(CN1CCCC1)c1ccccc1 (centres undefined)	6.5% (inactive)
CCN1CCN(C(=O)Cc2ccc(Nc3ncc(F)c(Nc4ccc(C(=O)Nc5ccccc5Cl)cc4)n3)cc2)CC1	-83.3% (active)
C[C@]12CC[C@H](O)C[C@@H]1CC[C@@H]1[C@H]2CC[C@]2(C)C(=O)CC[C@@H]12	6.71% (inactive)
C[C@]12CCC3C(CC[C@H]4CC(=O)CC[C@]34C)C1CCC2=O (some centres undefined)	1.73% (inactive)
O=C1NC(=O)c2c1c1c3ccccc3n3c1c1c2c2ccccc2n1C1CCC3O1	-71.9% (active)
COc1cc2c(cc1OC)-c1c(oc3c4c(ccc3c1=O)OC(C(C)C)C4)CO2 (centres undefined)	16.2% (inactive)
O=c1cccc2n1C[C@H]1CNCC2C1	4.99% (inactive)
CCC(CO)NC(=O)C1C=C2c3cccc4c3c(cn4C)CC2N(C)C1 (centres undefined)	0.967% (inactive)
CCCCC/C=C\C/C=C\C/C=C\C/C=C\CCCC(=O)NCc1ccc(O)c(OC)c1	8.17% (inactive)
C(=C\c1ccccc1)/CN1CCN(CCOC(c2ccccc2)c2ccccc2)CC1	-4.36% (inactive) and -26.8% (inactive) and -5.08% (inactive)
CN1C2CCC1CC(OC(c1ccccc1)c1ccc(Cl)cc1)C2 (centres undefined)	-51.9% (inactive) and 41.6% (inactive)
C/C=C(\C)C(=O)N[C@@H](c1ccccc1)[C@@H](O)C(=O)O[C@H]1C[C@@]2(O)[C@@H](OC(=O)c3ccccc3)[C@@H]3[C@]4(OC(C)=O)CO[C@@H]4C[C@H](O)[C@@]3(C)C(=O)[C@H](OC(C)=O)C(=C1C)C2(C)C	-82.1% (active)
COc1ccc(C[C@H]2NC[C@H](O)[C@H]2OC(C)=O)cc1	-80.3% (active) and -86.5% (active)
C[C@]12CC[C@H](O)C[C@H]1CC[C@@H]1[C@@H]2CC[C@]2(C)[C@@](O)(c3ccoc3)CC[C@]12O	2.9% (inactive)
CN1C2CCC1CC(OC(=O)c1cc(Cl)cc(Cl)c1)C2 (centres undefined)	-1.24% (inactive) and 2.27% (inactive)
CCN(CC)CCOC(=O)C(C)(c1ccccc1)c1ccccc1	15.3% (inactive)
C/C1=C/C[C@@H](/C(C)=C/c2csc(C)n2)OC(=O)C[C@H](O)C(C)(C)C(=O)[C@H](C)[C@@H](O)[C@@H](C)CCC1	-85.9% (active)
